Test results: the supplement of paper PMC6555819

Tested on: RARg:RXRa (NR concentration 270 nM, RXRa partner concentration 90 nM)
Test: PBM binding z-score (relative to random genomic background probes); higher = stronger binding; sequences stand for … in GC…GCGATTGACAGCGTAGAATGAAGG
Outline: (§1)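 The probes on custom Agilent 4×180K protein-binding microarrays were double-stranded, with 34-nt variable regions bearing direct-repeat seeds, single-nucleotide variants, half-site ablations and random human genomic background sequences. Incubation lasted 1 h with ligand-free nuclear receptor dimers in PBS pH 7.4, 2% milk, 0.02% Triton X-100, 1 mM DTT, 0.2 mg/mL BSA and 0.4 mg/ml salmon testes DNA. Antibodies against each partner (one per run) detected bound dimers, and fluorescence scans were regression-normalized. Binding z-scores take the random background probes as reference.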

Row | Sequence | PBM binding z-score
1 | TGAATTAGGTTATAAGATCAGGGAACGTTGCAAA | 0.498
2 | ATATCTAGGTTAAGGGTCATTCAGGTTGGTTCGC | 4.82
3 | TCTATTGGTTGAAGGGCAACCGACGAGTCCGTTT | 0.455
4 | ACTTACGCGTCAACGAGGTTATAGCACGCGTATA | 0.413
5 | ACTAGTTGGTCAGCTGACGTCACACACAATTCGG | 0.549
6 | CTCGAAAGGTCGTACTCAGGTGAGTATACCAAAC | 4.96
7 | TCGAGTAGGTTGGTCGGGGCATTCAGCCAACATA | -0.467
8 | CCTACTGGGCCAAGGTCATTGTTCAGTCAAAGCA | 3.46
9 | CCTACTGGGCCATTTAGAGGTCATTGATCATATG | 4.06
10 | CTCGAAAGGTCGGTTCAGGTGAGTATACGGATAA | 2.64
11 | ATCTCTACGTAAAGTTCAGTGAAAGATCGATAGA | 2.27
12 | CGACAAAGTTCAAGGTAACGTAACAGAAAGCAGC | 5.27
13 | CAAACTAGATCACGAAAGGTCAAAGTCGAATGAC | 5.87
14 | CCTAACGGGTCAAGGTTATAGCACGGGTGGTACG | 4.47
15 | CCGACTGGGGCATACGGTTACCATAAGCCAGCCC | 0.0936
16 | ATCTGTAGGTAAAGTTCAGTGAAAGATCGATAGA | 1.86
17 | ATCTCTAGGTAAAGTTCAGTTAAAGATCGATAGA | 1.65
18 | CGTCCAAGGTCAATACTAGGTCAGTGAAAGCATT | 6.92

Tested on: RARg homodimer (NR concentration 270 nM)
Test: as above
Outline: as §1

Row | Sequence | PBM binding z-score
19 | TCTATTAGTTGAAGGGCAAACGACGAGTCCGTTT | 0.64
20 | ATCGAAAGGTCGAAGGTAAGTATACCCACCCGAA | 3.99
21 | ACTGGCAGGCCAAGGGTCACTCAAGATTAGTCCG | 3.64
22 | CCGACTGGGGCAAGGTTACCATAACGCACAGCCA | 1.39
23 | ATCTCTAGGTAAAGATAGTACAGTGAATGCAAAT | 0.707
24 | ATCTGTAGGTAAAGATAGTTCAGTGAATGCAAAT | 0.657
25 | CCTAATTGGTCAGGAGGTCACACACCGGATATGA | 4.47
26 | CATGCTAGGTCAATGGTCAGCTAAAGCAGCTCGC | 4.43
27 | ATATGTAGGTTAGCTGGGGTCATACAGACTAGGC | 3.32
28 | ATCTCTAGGTAAAGTTAAGTGAAAGATCGATAGA | 0.546
29 | ACTATTAGTTGACTTCGGGCAACCGATACGACGC | 0.691
30 | CCTTACGGGTCACTGACAAGTTATAGCATTTGGA | 4.71
31 | ACTAGCAGGCCAAGTTTGGGTCACCCAAACAAAG | 2.18
32 | CCGACTGGGGCAAAGGTTACCAGACTCAGTACGA | 1.61
33 | GCTAGTTGGTCAGTAAAAGGTCACAAACCGGTCG | 4.28
34 | ATATGTAGGCTAGCTGGGGTCATTCAGACTAGGC | 1.99
35 | CATACAGGGTCAGCTAGGCCAGAGTCGGGACGGC | 4.67
36 | ATCTGTAGGTAACAAGTTCAGTGAAAGAGAGGAC | 1.42
37 | AGTCATAGTTCAGGACGAGGTAACGTAAAGCACG | 2.61
38 | TCATATAAGTAAATGCTAGGTGAAAGTCCGATCT | 0.348

Row | Sequence | PBM binding z-score
39 | TCATAAAGGTAAAGGTGAAAGTCGAACGATATGA | 2.08
40 | TCTGCTAGGTCAACCATGGTCAGCTAATCTGCTA | 5.7
41 | TGAATTAGGTTATAAGATCAGGGAACGTTGCAAA | 0.508
42 | ATATCTAGGTTAAGGGTCATTCAGGTTGGTTCGC | 3.86
43 | TCTATTGGTTGAAGGGCAACCGACGAGTCCGTTT | 0.586
44 | ACTTACGCGTCAACGAGGTTATAGCACGCGTATA | 0.22
45 | ACTAGTTGGTCAGCTGACGTCACACACAATTCGG | 0.913
46 | CTCGAAAGGTCGTACTCAGGTGAGTATACCAAAC | 3.87
47 | TCGAGTAGGTTGGTCGGGGCATTCAGCCAACATA | -0.483
48 | CCTACTGGGCCAAGGTCATTGTTCAGTCAAAGCA | 2.71
49 | CCTACTGGGCCATTTAGAGGTCATTGATCATATG | 2.72
50 | CTCGAAAGGTCGGTTCAGGTGAGTATACGGATAA | 2.62
51 | ATCTCTACGTAAAGTTCAGTGAAAGATCGATAGA | 2.86
52 | CGACAAAGTTCAAGGTAACGTAACAGAAAGCAGC | 5.99
53 | CAAACTAGATCACGAAAGGTCAAAGTCGAATGAC | 5.31
54 | CCTAACGGGTCAAGGTTATAGCACGGGTGGTACG | 4.4
55 | CCGACTGGGGCATACGGTTACCATAAGCCAGCCC | 0.374
56 | ATCTGTAGGTAAAGTTCAGTGAAAGATCGATAGA | 2.25
57 | ATCTCTAGGTAAAGTTCAGTTAAAGATCGATAGA | 2.5
58 | CGTCCAAGGTCAATACTAGGTCAGTGAAAGCATT | 6.34

Tested on: RXRa DBDmut IVT, anti-RXR (DBD mutation: RXRa K156A/R161A, NR concentration 90 nM)
Test: as above
Outline: as §1

Row | Sequence | PBM binding z-score
59 | TCTATTAGTTGAAGGGCAAACGACGAGTCCGTTT | 1.79
60 | ATCGAAAGGTCGAAGGTAAGTATACCCACCCGAA | 0.89
61 | ACTGGCAGGCCAAGGGTCACTCAAGATTAGTCCG | -0.0715
62 | CCGACTGGGGCAAGGTTACCATAACGCACAGCCA | -0.473
63 | ATCTCTAGGTAAAGATAGTACAGTGAATGCAAAT | -0.147
64 | ATCTGTAGGTAAAGATAGTTCAGTGAATGCAAAT | -0.108
65 | CCTAATTGGTCAGGAGGTCACACACCGGATATGA | 1.33
66 | CATGCTAGGTCAATGGTCAGCTAAAGCAGCTCGC | 1.63
67 | ATATGTAGGTTAGCTGGGGTCATACAGACTAGGC | 1.64
68 | ATCTCTAGGTAAAGTTAAGTGAAAGATCGATAGA | 0.204
69 | ACTATTAGTTGACTTCGGGCAACCGATACGACGC | 0.225
70 | CCTTACGGGTCACTGACAAGTTATAGCATTTGGA | 1.85
71 | ACTAGCAGGCCAAGTTTGGGTCACCCAAACAAAG | -0.623
72 | CCGACTGGGGCAAAGGTTACCAGACTCAGTACGA | -0.175
73 | GCTAGTTGGTCAGTAAAAGGTCACAAACCGGTCG | 0.203
74 | ATATGTAGGCTAGCTGGGGTCATTCAGACTAGGC | 1.43
75 | CATACAGGGTCAGCTAGGCCAGAGTCGGGACGGC | 2.13
76 | ATCTGTAGGTAACAAGTTCAGTGAAAGAGAGGAC | 0.851
77 | AGTCATAGTTCAGGACGAGGTAACGTAAAGCACG | 0.51
78 | TCATATAAGTAAATGCTAGGTGAAAGTCCGATCT | 2

Row | Sequence | PBM binding z-score
79 | TCATAAAGGTAAAGGTGAAAGTCGAACGATATGA | 1.06
80 | TCTGCTAGGTCAACCATGGTCAGCTAATCTGCTA | 1.05
81 | TGAATTAGGTTATAAGATCAGGGAACGTTGCAAA | -0.196
82 | ATATCTAGGTTAAGGGTCATTCAGGTTGGTTCGC | 2.66
83 | TCTATTGGTTGAAGGGCAACCGACGAGTCCGTTT | 1.37
84 | ACTTACGCGTCAACGAGGTTATAGCACGCGTATA | 0.579
85 | ACTAGTTGGTCAGCTGACGTCACACACAATTCGG | 0.433
86 | CTCGAAAGGTCGTACTCAGGTGAGTATACCAAAC | 2.42
87 | TCGAGTAGGTTGGTCGGGGCATTCAGCCAACATA | -0.0758
88 | CCTACTGGGCCAAGGTCATTGTTCAGTCAAAGCA | 1.59
89 | CCTACTGGGCCATTTAGAGGTCATTGATCATATG | 1.45
90 | CTCGAAAGGTCGGTTCAGGTGAGTATACGGATAA | 1.52
91 | ATCTCTACGTAAAGTTCAGTGAAAGATCGATAGA | 1.51
92 | CGACAAAGTTCAAGGTAACGTAACAGAAAGCAGC | 4.29
93 | CAAACTAGATCACGAAAGGTCAAAGTCGAATGAC | 1.47
94 | CCTAACGGGTCAAGGTTATAGCACGGGTGGTACG | 0.639
95 | CCGACTGGGGCATACGGTTACCATAAGCCAGCCC | -0.766
96 | ATCTGTAGGTAAAGTTCAGTGAAAGATCGATAGA | 1.35
97 | ATCTCTAGGTAAAGTTCAGTTAAAGATCGATAGA | 1.68
98 | CGTCCAAGGTCAATACTAGGTCAGTGAAAGCATT | 3.51
